Reference: ChEMBL document CHEMBL4513141, “CO-ADD screening of NIH (USA) - Clinical Collection” (2021)
Measured potencies and affinities stand elsewhere.

Key:
Klebsiella pneumoniae = conditions: Concentration 20 uM; ASSAY_TEST Inhibition of Bacterial Growth; detection method Absorption (OD600); MEDIA CAMHB; plate type 384well; NBS; CORNING #3640; time 18 hr
Candida albicans = conditions: 20 µM
Cryptococcus neoformans = conditions: Concentration 20 uM; ASSAY_TEST Inhibition of Fungal Growth; detection method Resazurin; Absorption (OD600-OD570); plate type 384well; NBS; CORNING #3640

Row | SMILES | Inhibition (Klebsiella pneumoniae) [%] | Inhibition (Candida albicans) [%] | Inhibition (Cryptococcus neoformans) [%]
1 | CC(C)(C)NC[C@H](O)COc1nsnc1N1CCOCC1.O=C(O)/C=C\C(=O)O [TIMOLOL MALEATE] | 6.73 | -1.73 | -3.81
2 | C[C@]12C=CC(=O)C=C1CC[C@@H]1[C@@H]2[C@@H](O)C[C@@]2(C)[C@H]1CC[C@]2(O)C(=O)CO [PREDNISOLONE] | 15.03 | 1.1 | -7.92
3 | CC(C)c1ccc2c(c1)c(SC(C)(C)C)c(CC(C)(C)C(=O)O)n2Cc1ccc(Cl)cc1 | 11.6 | 1.56 | -9.17
4 | CC(C)NCC(O)c1ccc(NS(C)(=O)=O)cc1.Cl (stereo not drawn) [SOTALOL HYDROCHLORIDE] | -0.96 | 5.09 | 3.23
5 | Oc1ncc(F)cn1 | 12.75 | 0.46 | -8.59
6 | CC(=O)O[C@H]1C[C@@H]2CC[C@@H]3[C@H](CC[C@@]4(C)[C@H]3C[C@H]([N+]3(C)CCCCC3)[C@@H]4OC(C)=O)[C@@]2(C)C[C@@H]1N1CCCCC1.[Br-] [VECURONIUM BROMIDE] | -0.14 | 5.46 | 2.54
7 | Cl.O=C1c2c(O)ccc(O)c2C(=O)c2c(NCCNCCO)ccc(NCCNCCO)c21 | 7.11 | -4.12 | 21.29
8 | CC(C)c1ccc2oc3nc(N)c(C(=O)O)cc3c(=O)c2c1 [AMLEXANOX] | 7.43 | 8.26 | -1.01
9 | Nc1ncnc2c1ncn2[C@@H]1O[C@H](CO)C[C@@H]1O.O | 6 | 5.13 | -7.2
10 | NS(=O)(=O)c1cc(C(=O)O)c(NCc2ccco2)cc1Cl [FUROSEMIDE] | 9.57 | 3.34 | -7.53
11 | CCCc1cc(=O)[nH]c(=S)[nH]1 [PROPYLTHIOURACIL] | 16.2 | 3.22 | -1.39
12 | Cc1[nH]c(=O)c(C#N)cc1-c1ccncc1 [MILRINONE] | 13.45 | 3.54 | -6.55
13 | OCCN1CCN(CCCN2c3ccccc3Sc3ccc(Cl)cc32)CC1 [PERPHENAZINE] | 14.78 | 3.82 | 23.91
14 | O=c1c(O[C@@H]2O[C@H](CO)[C@@H](O)[C@H](O)[C@H]2O)c(-c2ccc(O)c(O)c2)oc2cc(O)cc(O)c12 [ISOQUERCETIN] | 10.08 | 1.9 | 3.22
15 | COc1ccc(Cl)cc1C(=O)NCCc1ccc(S(=O)(=O)NC(=O)NC2CCCCC2)cc1 [GLYBURIDE] | 8.21 | -0.39 | 1.86
16 | COc1cc(C)nc(-n2nc(C)cc2OC)n1 [EPIRIZOLE] | 10.39 | -0.63 | 1.6
17 | CN1CCC(=C2c3ccccc3C=Cc3ccccc32)CC1.Cl [CYPROHEPTADINE HYDROCHLORIDE] | 17.49 | 3.56 | -5.58
18 | CNCCC=C1c2ccccc2CCc2ccccc21.Cl [NORTRIPTYLINE HYDROCHLORIDE] | 11.74 | 1.73 | -10.6
19 | CC(=O)/N=c1/sc(S(N)(=O)=O)nn1C [METHAZOLAMIDE] | 3.3 | 3.37 | -3.07
20 | CC1CC2C3CCC4=CC(=O)C=CC4(C)[C@@]3(Cl)C(O)CC2(C)C1(O)C(=O)CO (stereo partly drawn) | 12.23 | 3.02 | -2.46
21 | Cl.O=C1CN2Cc3c(ccc(Cl)c3Cl)N=C2N1 [ANAGRELIDE HYDROCHLORIDE] | 18.04 | 3.23 | -6.07
22 | NC(CO)(CO)CO.O=C(c1ccccc1)c1ccc2n1CCC2C(=O)O (stereo not drawn) [KETOROLAC TROMETHAMINE] | 3.11 | -0.08 | -4.39
23 | COCC1=C(C(=O)OC(C)OC(=O)OC(C)C)N2C(=O)[C@@H](NC(=O)/C(=N\OC)c3csc(N)n3)[C@H]2SC1 (stereo partly drawn) [CEFPODOXIME PROXETIL] | 5.41 | 4.56 | 0.11
24 | CN1C(C(=O)Nc2ccccn2)=C(O)c2ccccc2S1(=O)=O.O | 9.7 | 7.55 | -5.24
25 | CCCCN1CCCC1CNC(=O)c1cc(C#N)c2ccccc2c1OC (stereo not drawn) [NAFADOTRIDE] | 16.43 | 4.38 | -22.16
26 | CN(C)CCCN1c2ccccc2CCc2ccc(Cl)cc21.Cl [CLOMIPRAMINE HYDROCHLORIDE] | 18.4 | 2.36 | -9.01
